# Source: the supplement of paper PMC7411054
# Legend:
# Conditions in all cases: treatment time: 24 h
# A549-ACTB-RAB5A [1] = assay: lowest phenotypically active concentration; higher = less potent
# How it was run: (§1)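 Four wells per concentration (0.3, 1, 3 or 9 µM) were treated for 24 h in each of fifteen gene-edited reporter lines from A549, HepG2 and WPMY1 cells, then imaged live. After normalising live-cell features to solvent control wells, deviation was defined as ≥3 of 4 wells lying past the 95th percentile of control Euclidean distances. Reproducibility was defined as a median replicate Pearson correlation above the 95th percentile of non-replicates. Both had to hold for phenotypic activity.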
# A549-CANX-COX4 [2] = assay: as above
# How it was run: as §1
# A549-GM130-SQSTM1 [3] = assay: as above
# How it was run: as §1
# A549-TP53BP1-CLTA [4] = assay: as above
# How it was run: as §1
# A549-TUBA1B-RELA [5] = assay: as above
# How it was run: as §1
# A549-ACTB-RAB5A [6] = assay: phenotypically active (imaging signature differs from DMSO and reproducible) at any of 0.3-9 uM (binary (1 = active, 0 = inactive)); higher = active
# How it was run: as §1
# A549-CANX-COX4 [7] = assay: as above
# How it was run: as §1
# A549-GM130-SQSTM1 [8] = assay: as above
# How it was run: as §1
# A549-TP53BP1-CLTA [9] = assay: as above
# How it was run: as §1
# A549-TUBA1B-RELA [10] = assay: as above
# How it was run: as §1
# HepG2-ACTB-RAB5A = assay: as above
# How it was run: as §1
# HepG2-CANX-COX4 = assay: as above
# How it was run: as §1
# HepG2-GM130-SQSTM1 = assay: as above
# How it was run: as §1
# HepG2-TP53BP1-CLTA = assay: as above
# How it was run: as §1
# HepG2-TUBA1B-RELA = assay: as above
# How it was run: as §1
# WPMY1-ACTB-RAB5A = assay: as above
# How it was run: as §1
# WPMY1-CANX-COX4 = assay: as above
# How it was run: as §1
# WPMY1-GM130-SQSTM1 = assay: as above
# How it was run: as §1
# WPMY1-TP53BP1-CLTA = assay: as above
# How it was run: as §1
# WPMY1-TUBA1B-RELA = assay: as above
# How it was run: as §1
Structure (SMILES),lowest phenotypically active concentration (A549-ACTB-RAB5A [1]),lowest phenotypically active concentration (A549-CANX-COX4 [2]),lowest phenotypically active concentration (A549-GM130-SQSTM1 [3]),lowest phenotypically active concentration (A549-TP53BP1-CLTA [4]),lowest phenotypically active concentration (A549-TUBA1B-RELA [5]),phenotypically active (A549-ACTB-RAB5A [6]),phenotypically active (A549-CANX-COX4 [7]),phenotypically active (A549-GM130-SQSTM1 [8]),phenotypically active (A549-TP53BP1-CLTA [9]),phenotypically active (A549-TUBA1B-RELA [10]),phenotypically active (HepG2-ACTB-RAB5A),phenotypically active (HepG2-CANX-COX4),phenotypically active (HepG2-GM130-SQSTM1),phenotypically active (HepG2-TP53BP1-CLTA),phenotypically active (HepG2-TUBA1B-RELA),phenotypically active (WPMY1-ACTB-RAB5A),phenotypically active (WPMY1-CANX-COX4),phenotypically active (WPMY1-GM130-SQSTM1),phenotypically active (WPMY1-TP53BP1-CLTA),phenotypically active (WPMY1-TUBA1B-RELA)
COCc1c(C(C)C)nc(C(C)C)c(/C=C/[C@@H](O)C[C@@H](O)CC(=O)O)c1-c1ccc(F)cc1 [cerivastatin],≤ 0.3 µM,1 µM,1 µM,≤ 0.3 µM,1 µM,1 (active),1 (active),1 (active),1 (active),1 (active),1 (active),1 (active),1 (active),1 (active),1 (active),1 (active),1 (active),1 (active),1 (active),1 (active)
CN(C)c1ccc(C(=O)NCCCCCCC(=O)NO)cc1,≤ 0.3 µM,≤ 0.3 µM,1 µM,≤ 0.3 µM,≤ 0.3 µM,1 (active),1 (active),1 (active),1 (active),1 (active),1 (active),1 (active),1 (active),1 (active),1 (active),1 (active),1 (active),1 (active),1 (active),1 (active)
Cc1cc(C)cc(C(=O)NOCCCCCC(=O)NO)c1,≤ 0.3 µM,≤ 0.3 µM,≤ 0.3 µM,1 µM,≤ 0.3 µM,1 (active),1 (active),1 (active),1 (active),1 (active),1 (active),1 (active),1 (active),1 (active),1 (active),1 (active),1 (active),1 (active),1 (active),1 (active)
O=C1Cc2c([nH]c3ccc(Br)cc23)-c2ccccc2N1 [Kenpaullone],3 µM,3 µM,3 µM,3 µM,3 µM,1 (active),1 (active),1 (active),1 (active),1 (active),1 (active),1 (active),1 (active),1 (active),1 (active),1 (active),1 (active),1 (active),1 (active),1 (active)
Cc1c(C(=O)N2CCOc3ccc(-c4ccc(N)nc4)cc3C2)ccc(S(C)(=O)=O)c1F,1 µM,3 µM,3 µM,3 µM,1 µM,1 (active),1 (active),1 (active),1 (active),1 (active),1 (active),1 (active),1 (active),1 (active),1 (active),1 (active),1 (active),1 (active),1 (active),1 (active)
O=C1c2c(O)ccc(O)c2C(=O)c2c(NCCNCCO)ccc(NCCNCCO)c21 [mitoxantrone],≤ 0.3 µM,≤ 0.3 µM,≤ 0.3 µM,≤ 0.3 µM,≤ 0.3 µM,1 (active),1 (active),1 (active),1 (active),1 (active),1 (active),1 (active),1 (active),1 (active),1 (active),1 (active),1 (active),1 (active),1 (active),1 (active)
Oc1ccc(-c2nc(-c3ccc(F)cc3)c(-c3ccncc3)[nH]2)cc1,3 µM,3 µM,9 µM,1 µM,3 µM,1 (active),1 (active),1 (active),1 (active),1 (active),1 (active),1 (active),1 (active),1 (active),1 (active),1 (active),1 (active),1 (active),1 (active),1 (active)
Cc1c[nH]c2nccc(Oc3c(F)cc(Nc4cc(Cl)nc(N)n4)cc3F)c12,≤ 0.3 µM,≤ 0.3 µM,≤ 0.3 µM,≤ 0.3 µM,1 µM,1 (active),1 (active),1 (active),1 (active),1 (active),1 (active),1 (active),1 (active),1 (active),1 (active),1 (active),1 (active),1 (active),1 (active),1 (active)
